Inconclusive results are not listed. A call without a number means that no potency is given here. Activity calls are given as the source filed them. Unless noted, the call rests on the fitted dose curve; in most records, active means well fitted curve in the direction sought with a large enough effect; inconclusive means small, poorly fitted or top-dose-only effect, or another doubt; inactive means no such curve, though single readings can be large; an effect the other way counts as inactive or inconclusive.
Key:
[1] = molecular target: T1, Hexokinase-4 (Homo sapiens) + Glucokinase regulatory protein (Homo sapiens) (UniProt P35557+Q14397); test: qHTS assay for inhibitors of recombinant human GCK-GKRP interaction: Diaphorase-coupled assay (AID 743205)
How it was run: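 Inhibitors of the GCK–GKRP complex relieve GKRP suppression of GCK, detected through a G6PDH–diaphorase cascade reducing resazurin. Human GST-GCK and FLAG-GKRP are used at 10 nM with 5 mM glucose and 0.4 mM ATP.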

[2] = molecular target: T1, Hexokinase-4 (Homo sapiens) + Glucokinase regulatory protein (Homo sapiens); test: qHTS assay for inhibitors of recombinant human GCK-GKRP interaction: HTRF assay (AID 743207)
How it was run: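 Steps: dispense GCK–GKRP complex (5 nM each, GST- and FLAG-tagged) with 2 uM S6P; pin in compounds; add XL665/Eu-cryptate-labelled antibodies; incubate 60 min at room temperature; read time-resolved FRET at 665 and 615 nm.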

[3] = qHTS Assay for Identifying Gametocytocidal Compounds (AID 743244);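 further: actives lower the fluorescent signal which means gametocytes are killed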; conditions: P. falciparum 3D7 stage III-V gametocytes, alamarBlue, 72 h; max response: stronger effect = lower value
How it was run: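 Using 20,000 stage III–V 3D7 gametocytes per well, compounds were incubated 72 h under 37 °C/5% CO2. Viability was then assessed by 24 h alamarBlue reduction, measured fluorometrically at 525/598 nm.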

[4] = qHTS assay for measurement of the activity of small molecule inhibitors on Zika virus induced Caspase-3 activity in human iPSC derived neural progenitor cells (hNPCs) (AID 1224857); further: nearly all actives have a fitted effect of over 65% in size
How it was run: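 After overnight (16–20 h) culture at 350 cells/well, hNPCs get compound, then ZIKV 2 FFU/cell one hour later. Six hours on, Caspase-Glo 3/7 is added and luminescence measured.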

[5] = qHTS assay for measurement of the activity of small molecule inhibitors on Zika virus induced Caspase-3 activity in human astrocytoma cells (AID 1224859)
How it was run: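 Inhibition of Zika-induced caspase-3/7 activity: SNB-19 cells, 1 h compound pretreatment, ZIKV 2 FFU/cell for 6 h at 37 C, Caspase-Glo luminescence read-out.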

[6] = molecular target: Atrial natriuretic peptide receptor 1 (Homo sapiens) (UniProt P16066); test: Natriuretic polypeptide receptor (hNpr1) antagonism - Pilot screen (AID 1347049; calls by dose curve;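 further: agonist-evoked cGMP luminescence read 20 min after hNppA addition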; further: potency means the concentration at half of the fitted maximal effect)
How it was run: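 HEK293 cells co-expressing hNpr1 and the GloSensor pGS-40F cGMP luciferase sensor were preloaded with 2% GloSensor reagent for 2 h. Compounds were added for 30 min at room temperature, then cells were stimulated with 0.1 nM hNppA for 20 min before luminescence readout.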

[7] = molecular target: Atrial natriuretic peptide receptor 2 (Homo sapiens) (UniProt P20594); test: Natriuretic polypeptide receptor (hNpr2) antagonism - Pilot subtype selectivity assay (AID 1347050; calls by dose curve; further: potency means the concentration at half of the fitted maximal effect)
How it was run: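 cGMP-sensor HEK293/hNpr2 cells; 2% GloSensor reagent 2 h RT; compounds 30 min; baseline luminescence read; 1 nM hNppC agonist 20 min RT; final luminescence read by CCD camera. Antagonism = reduced post-agonist signal.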

[8] = molecular target: T1, Hexokinase-4 (Homo sapiens) + Glucokinase regulatory protein (Homo sapiens); test: qHTS assay for inhibitors of recombinant human GCK-GKRP interaction: ADP-Glo assay (AID 743206)
How it was run: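 GST-GCK and FLAG-GKRP (15 nM each in the dispensed mix, with 2 uM S6P) react with 0.4 mM ATP and 5 mM glucose (final) in Hepes pH 7.6 for 60 min at room temperature. ADP is measured by ADP-Glo luminescence.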

[9] = Natriuretic polypeptide receptor (hNpr1) antagonism - Pilot counterscreen GloSensor control cell line (AID 1347045; calls by dose curve; further: potency means the concentration at half of the fitted maximal effect)
How it was run: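 Luminescence was read before and 20 min after adding 50 uM SNP, which stimulates soluble guanylyl cyclase. The HEK293 cells expressing the GloSensor cGMP sensor had been preloaded with 2% reagent for 2 h and treated with compound.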

[10] = qHTS profiling of the MIPE4 collection as inhibitors of Plasmodium falciparum (3D7) proliferation (AID 743344; call rule not given here); conditions: P. falciparum 3D7 in erythrocytes, SYBR Green DNA fluorescence, 72 h; at 28.5 µM (top of the series)
How it was run: (§1)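 Erythrocytes infected with P. falciparum (0.3% parasitemia, 2.5% hematocrit) incubated with compounds 72 h at 37 C, 5% CO2. Lysis with saponin/Triton buffer containing SYBR Green I, overnight at room temperature in the dark; DNA fluorescence (485/535 nm) normalised to 0.29 uM artemisinin and DMSO.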

[11] = qHTS profiling of the MIPE4 collection as inhibitors of Plasmodium falciparum (DD2) proliferation (AID 743345; call rule not given here); conditions: P. falciparum Dd2 in erythrocytes, SYBR Green DNA, 72 h; at 28.5 µM (top of the series)
How it was run: as §1

[12] = qHTS profiling of the MIPE4 collection as inhibitors of Plasmodium falciparum (DD2) proliferation (Rep 2) (AID 743346; call rule not given here); conditions: P. falciparum Dd2 in erythrocytes, SYBR Green DNA, 72 h; at 28.5 µM (top of the series)
How it was run: as §1

[13] = qHTS profiling of the MIPE4 collection as inhibitors of Plasmodium falciparum (HB3) proliferation (AID 743347; call rule not given here); conditions: P. falciparum HB3 in erythrocytes, SYBR Green DNA, 72 h; at 28.5 µM (top of the series)
How it was run: as §1

[14] = P-glycoprotein substrates identified in KB-3-1 adenocarcinoma cell line, qHTS therapeutic library screen (AID 1346986);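 further: potency means the concentration at half of the fitted maximal effect; potency is for cytotoxicity meaning loss of cell viability; nearly all actives have a fitted effect of over 60% in size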
How it was run: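 Resistance attributable to P-gp was assessed by comparing AC50 in KB-8-5-11 with parental KB-3-1 and by tariquidar reversal. Cells were exposed 72 h and viability read by CellTiter-Glo.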

T1 sequence (P35557 whole entry, looked up): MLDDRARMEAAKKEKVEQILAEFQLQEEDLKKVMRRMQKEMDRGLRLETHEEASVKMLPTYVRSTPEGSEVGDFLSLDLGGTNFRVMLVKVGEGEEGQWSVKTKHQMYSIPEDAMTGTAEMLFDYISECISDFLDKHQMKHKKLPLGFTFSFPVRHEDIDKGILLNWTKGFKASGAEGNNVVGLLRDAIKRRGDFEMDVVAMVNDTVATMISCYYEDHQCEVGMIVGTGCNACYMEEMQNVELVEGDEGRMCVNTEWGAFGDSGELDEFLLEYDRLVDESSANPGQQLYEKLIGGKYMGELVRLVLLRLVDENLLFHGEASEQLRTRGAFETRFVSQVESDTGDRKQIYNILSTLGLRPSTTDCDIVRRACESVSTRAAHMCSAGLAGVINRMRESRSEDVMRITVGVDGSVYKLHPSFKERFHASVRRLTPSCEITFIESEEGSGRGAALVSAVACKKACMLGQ
T1 sequence (Q14397 whole entry, looked up): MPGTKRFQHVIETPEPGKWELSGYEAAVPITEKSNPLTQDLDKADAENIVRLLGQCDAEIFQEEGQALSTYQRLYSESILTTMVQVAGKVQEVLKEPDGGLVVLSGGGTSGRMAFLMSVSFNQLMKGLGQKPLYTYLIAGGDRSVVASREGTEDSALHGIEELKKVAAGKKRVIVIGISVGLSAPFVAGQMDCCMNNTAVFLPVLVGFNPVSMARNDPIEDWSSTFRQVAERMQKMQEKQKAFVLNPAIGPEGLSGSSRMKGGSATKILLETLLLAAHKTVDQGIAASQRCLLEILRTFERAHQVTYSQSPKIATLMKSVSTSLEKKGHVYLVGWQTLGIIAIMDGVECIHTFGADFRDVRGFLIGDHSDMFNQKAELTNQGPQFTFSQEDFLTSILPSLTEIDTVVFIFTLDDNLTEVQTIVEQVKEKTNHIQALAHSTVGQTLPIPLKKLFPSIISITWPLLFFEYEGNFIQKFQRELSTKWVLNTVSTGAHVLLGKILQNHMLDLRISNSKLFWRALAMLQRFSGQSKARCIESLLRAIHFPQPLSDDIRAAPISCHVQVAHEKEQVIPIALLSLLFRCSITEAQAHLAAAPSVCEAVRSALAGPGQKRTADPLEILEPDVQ
Atrial natriuretic peptide receptor 1 (Homo sapiens), sequence (P16066 whole entry, looked up): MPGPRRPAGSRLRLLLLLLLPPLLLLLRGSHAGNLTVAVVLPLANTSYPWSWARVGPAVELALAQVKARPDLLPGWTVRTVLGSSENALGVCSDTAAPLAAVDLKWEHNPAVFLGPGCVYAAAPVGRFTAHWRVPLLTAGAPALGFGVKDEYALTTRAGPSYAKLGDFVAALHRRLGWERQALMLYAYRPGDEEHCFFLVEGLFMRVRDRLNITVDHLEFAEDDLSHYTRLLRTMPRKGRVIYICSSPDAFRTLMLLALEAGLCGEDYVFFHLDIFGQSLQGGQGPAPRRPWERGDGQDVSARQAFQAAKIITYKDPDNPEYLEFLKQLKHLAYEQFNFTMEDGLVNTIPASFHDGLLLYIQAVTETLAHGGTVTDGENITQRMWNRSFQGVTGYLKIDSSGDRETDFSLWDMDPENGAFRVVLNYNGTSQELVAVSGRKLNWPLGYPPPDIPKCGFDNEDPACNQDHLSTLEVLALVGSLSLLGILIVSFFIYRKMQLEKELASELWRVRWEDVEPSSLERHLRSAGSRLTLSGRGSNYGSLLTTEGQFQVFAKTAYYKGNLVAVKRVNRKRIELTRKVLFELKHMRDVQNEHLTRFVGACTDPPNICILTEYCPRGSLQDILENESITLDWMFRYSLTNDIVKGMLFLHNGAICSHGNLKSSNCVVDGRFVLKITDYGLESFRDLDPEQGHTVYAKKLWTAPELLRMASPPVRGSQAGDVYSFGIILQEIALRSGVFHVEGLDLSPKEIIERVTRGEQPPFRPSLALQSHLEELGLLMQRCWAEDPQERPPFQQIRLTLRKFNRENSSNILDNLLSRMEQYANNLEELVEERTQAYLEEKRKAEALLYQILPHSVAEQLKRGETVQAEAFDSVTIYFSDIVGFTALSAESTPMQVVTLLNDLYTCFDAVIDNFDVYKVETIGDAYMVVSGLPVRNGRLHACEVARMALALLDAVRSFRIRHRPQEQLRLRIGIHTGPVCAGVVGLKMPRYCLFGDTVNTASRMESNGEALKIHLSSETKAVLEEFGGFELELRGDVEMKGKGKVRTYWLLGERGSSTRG
Atrial natriuretic peptide receptor 2 (Homo sapiens), sequence (P20594 whole entry, looked up): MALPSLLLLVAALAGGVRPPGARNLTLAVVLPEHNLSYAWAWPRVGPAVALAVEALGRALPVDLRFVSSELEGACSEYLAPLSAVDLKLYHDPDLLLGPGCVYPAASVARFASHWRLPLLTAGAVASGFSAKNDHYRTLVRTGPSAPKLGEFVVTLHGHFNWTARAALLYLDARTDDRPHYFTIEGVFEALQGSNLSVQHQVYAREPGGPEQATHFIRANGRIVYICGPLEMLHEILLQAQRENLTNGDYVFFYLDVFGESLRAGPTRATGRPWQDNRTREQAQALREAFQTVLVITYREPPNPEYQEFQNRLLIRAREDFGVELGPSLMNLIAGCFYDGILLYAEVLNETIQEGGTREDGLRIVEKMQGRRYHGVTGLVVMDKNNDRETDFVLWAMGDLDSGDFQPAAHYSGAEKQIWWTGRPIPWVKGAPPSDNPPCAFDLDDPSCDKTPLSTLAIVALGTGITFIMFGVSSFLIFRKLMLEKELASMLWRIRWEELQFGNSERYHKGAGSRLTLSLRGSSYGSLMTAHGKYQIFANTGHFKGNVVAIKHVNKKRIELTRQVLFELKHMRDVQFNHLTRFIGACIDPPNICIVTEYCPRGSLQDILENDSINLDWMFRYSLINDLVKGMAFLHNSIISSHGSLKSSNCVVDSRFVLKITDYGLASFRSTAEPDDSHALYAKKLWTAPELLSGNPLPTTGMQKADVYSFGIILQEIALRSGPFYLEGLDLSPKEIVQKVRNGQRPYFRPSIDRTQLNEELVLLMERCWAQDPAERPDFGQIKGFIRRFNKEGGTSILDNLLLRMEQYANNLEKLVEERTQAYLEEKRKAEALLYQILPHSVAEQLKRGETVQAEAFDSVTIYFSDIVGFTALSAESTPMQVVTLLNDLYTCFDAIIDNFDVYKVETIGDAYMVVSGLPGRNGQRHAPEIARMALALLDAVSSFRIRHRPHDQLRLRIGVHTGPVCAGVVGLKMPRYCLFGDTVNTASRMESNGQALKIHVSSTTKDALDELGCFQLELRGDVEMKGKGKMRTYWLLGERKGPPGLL

SMILES: Nc1nc2ccc(Cl)cc2c2nc(-c3ccco3)nn12
- Potency [1]: inactive
- Potency [2]: inactive
- max response [3]: -3.79% (inactive)
- Potency [4]: inactive
- Potency [5]: inactive
- Potency [6]: inactive
- Potency [7]: inactive

SMILES: Cn1c(=O)c2[nH]c(C3CCCC3)nc2n(C)c1=O
- Potency [1]: inactive
- Potency [2]: inactive
- max response [3]: 9.69% (inactive)
- Potency [4]: inactive
- Potency [5]: inactive
- Potency [6]: inactive
- Potency [7]: inactive

SMILES: N=C(N)c1ccc(N)cc1
- Potency [1]: inactive
- Potency [8]: inactive
- Potency [2]: inactive
- max response [3]: -4.7% (inactive)
- Potency [4]: inactive
- Potency [5]: inactive
- Potency [6]: inactive
- Potency [7]: inactive

SMILES: C#CCn1c(=O)c2c(ncn2C)n(C)c1=O
- Potency [1]: inactive
- Potency [8]: inactive
- Potency [2]: inactive
- max response [3]: 7.96% (inactive)
- Potency [4]: inactive
- Potency [5]: inactive
- Potency [6]: inactive
- Potency [7]: inactive

SMILES: CCC1(O)CC2CN(CCc3c([nH]c4ccccc34)[C@@](C(=O)OC)(c3cc4c(cc3OC)N(C=O)C3[C@]45CCN4CC=C[C@@](CC)([C@@H](OC(C)=O)[C@]3(O)C(=O)OC)[C@H]45)C2)C1 (some centres not stated)
- Potency [8]: inactive
- Potency [4]: inactive
- Potency [5]: inactive
- Potency [6]: inactive

SMILES: c1ccc(C(NCCNC(c2ccccc2)c2ccccc2)c2ccccc2)cc1
- Potency [1]: inactive
- Potency [8]: inactive
- max response [3]: -2.86% (inactive)
- Potency [4]: inactive
- Potency [5]: inactive
- Potency [9]: 13.1 µM (active)

SMILES: C=C(C)C1CC=C(C(=O)O)CC1 (configuration not stated)
- Potency [1]: inactive
- Potency [8]: inactive
- Potency [2]: inactive
- max response [3]: 19.6% (inactive)
- Potency [4]: inactive
- Potency [5]: inactive
- Potency [7]: inactive

SMILES: Cc1ccc([N+](=O)[O-])cc1S(=O)(=O)N(C)C
- Potency [8]: inactive
- max response [3]: 4.81% (inactive)
- Potency [4]: inactive
- Potency [5]: inactive
- Potency [7]: inactive

SMILES: Nc1ncnc2c1ncn2C1CCCO1 (configuration not stated)
- Potency [1]: inactive
- Potency [8]: inactive
- Potency [2]: inactive
- Potency [4]: inactive
- Potency [5]: inactive
- Potency [6]: inactive
- Potency [7]: inactive

SMILES: CN1CCc2cc(Cl)c(O)cc2[C@@H](c2ccccc2)C1
- Potency [1]: inactive
- Potency [8]: inactive
- max response [3]: 34.1% (inactive)
- Potency [4]: inactive
- Potency [5]: inactive
- Potency [6]: inactive
- Potency [7]: inactive

SMILES: O=C(O)CCC/C=C\C[C@@H]1[C@@H](/C=C/[C@H](O)C2Cc3ccccc3C2)[C@@H](F)C[C@@H]1O
- Potency [1]: inactive
- Potency [8]: inactive
- Potency [2]: inactive
- max response [3]: -7.09% (inactive)
- Potency [4]: inactive
- Potency [5]: inactive
- Potency [6]: inactive
- Potency [7]: inactive

SMILES: NC1CONC1=O (configuration not stated)
- Potency [1]: inactive
- Potency [8]: inactive
- max response [3]: 13.9% (inactive)
- parasite growth, % of DMSO control [10]: 94.2%
- parasite growth remaining, % of DMSO control (lower = more inhibition) [11]: 99.7%
- parasite growth, % of control (lower = inhibition) [12]: 78.4%
- growth, % of control [13]: 106%
- Potency [4]: inactive
- Potency [5]: inactive
- Potency [6]: inactive
- Potency [7]: inactive

SMILES: CC(C)(C)c1cc(/C=C(\C#N)C(N)=S)cc(C(C)(C)C)c1O
- Potency [1]: inactive
- Potency [8]: inactive
- max response [3]: 6.59% (inactive)
- Potency [4]: inactive
- Potency [5]: inactive
- Potency [6]: 3.38 µM (active)
- Potency [7]: 4.65 µM (active)

SMILES: Nc1nc2c(cnn2CCc2ccccc2)c2nc(-c3ccco3)nn12
- Potency [1]: inactive
- Potency [8]: inactive
- Potency [2]: inactive
- max response [3]: -5.77% (inactive)
- Potency [4]: inactive
- Potency [5]: inactive
- Potency [6]: inactive
- Potency [7]: inactive

SMILES: O=c1[nH]c2cc(Cl)ccc2c(O)c1-c1ccc(Oc2ccccc2)cc1
- Potency [1]: inactive
- Potency [8]: inactive
- Potency [2]: inactive
- max response [3]: 17.9% (inactive)
- Potency [4]: inactive
- Potency [5]: inactive
- Potency [6]: inactive
- Potency [7]: inactive

SMILES: O=C1Cc2c([nH]c3ccc(Br)cc23)-c2ccccc2N1
- Potency [1]: inactive
- Potency [8]: inactive
- Potency [2]: inactive
- Potency [5]: inactive
- Potency [14]: 11.6 µM (active)

SMILES: CCCC(=O)NCCc1c2n(c3ccc(OC)cc13)CCCc1ccccc1-2
- Potency [8]: inactive
- Potency [2]: inactive
- max response [3]: 19.4% (inactive)
- Potency [4]: inactive
- Potency [5]: inactive
- Potency [9]: inactive
- Potency [7]: inactive

SMILES: CCCCCCCCCCC/C=C\C(C)(C)/C=C\CCCC(=O)O
- Potency [8]: inactive
- Potency [2]: inactive
- max response [3]: 11.6% (inactive)
- Potency [4]: inactive
- Potency [5]: inactive
- Potency [6]: inactive
- Potency [7]: inactive

From PubChem BioAssay (NCATS)
